Laboratory results from PubChem BioAssay AID1508623 (National Center for Advancing Translational Sciences (NCATS), 2021).
About 450 (0.94%) of roughly 48,000 compounds were called active. Roughly 19% stayed inconclusive and do not appear here. Calls come from the whole dose curve; as a rule, active = well fitted inhibition curve with a large enough effect; inconclusive = small, poorly fitted or top-dose-only effect; inactive = no such curve, though single readings can be large or run the other way. The full list was thinned out, with actives kept by preference.

Experiment: Primary qHTS for Identification of Small Molecule Inhibitors of Huntingtin Promoter Activity; note: nearly all actives have a fitted effect of over 50% in size
Conditions: HEK293 HTT promoter firefly luciferase reporter (activity 0% = vehicle and -100% = no light), 24 h; series mostly up to 57.5 µM; activity change, negative = inhibition: at the top concentration
Description: Assay Provider: Russell L. Margolis M.D.
Department Neurology, Johns Hopkins University School of Medicine, Baltimore, MD
Huntington's Disease (HD) is a neurodegenerative disorder caused by a CAG repeat expansion in exon 1 of huntingtin (HTT). While there are currently no disease-modifying treatments for HD, recent efforts have focused on development of nucleotide-based therapeutics to lower HTT expression. As an alternative to siRNA or oligonucleotide methods, we hypothesized that suppression of HTT expression might be accomplished by small molecules that either (1) directly decrease HTT expression by suppressing HTT promoter activity or (2) indirectly decrease HTT expression by increasing the promoter activity of HTT-AS, the gene antisense to HTT that appears to inhibit expression of HTT.
We developed and employed a high throughput screen for modifiers of HTT and HTT-AS promoter activity using luminescent reporter HEK293 cells; of the 52,041 compounds tested, we identified 898 replicable hits. We used a rigorous stepwise approach to assess compound toxicity and the capacity of the compounds to specifically lower huntingtin protein in 5 different cell lines, including HEK293 cells, HD lymphoblastoid cells, mouse primary neurons, HD iPSCs differentiated into cortical-like neurons, and HD hESCs. We found no compounds which were able to lower huntingtin without lowering cell viability in all assays, though the potential efficacy of a few compounds at non-toxic doses could not be excluded.
SEQUENCE No. (1, 2, 3, etc.); […] (e.g., Cells, Incubation, Reagent, etc.); VALUE and DESCRIPTION.
1; Reagent; 4 uL; 2,500 Hek293 luciferase reporter cells per wells
3; Compound; 23 nL; Control inhibitor / compound library
5; Reagent; 2.5 uL; Firefly Luc reagent; Dual-Glo Luciferase Reporter Assay System (Promega)
6; Time; 10 min; room temperature incubation
7; Detection; Luminescence; FLuc
NOTES (numbers refer to sequence above)
1; High-throughput screening, measuring luminescence from a Hek293 luciferase reporter, was performed in 1,536 well white-walled tissue-culture treated plates. 2,500 cells were plated in 4 µL of Opti-MEM per well using a Multidrop Combi Reagent Dispenser (ThermoFisher).
2; Assay plates were cultured for 24 hours.
3; Control inhibitor (PTC124; final concentration of 50 uM) and compound library (at final concentrations of 460 nM - 57.5 uM) were added to the assay plate using the Kalypsis Pintool Robotic System equipped with 1536 pinheads.
4; Cells were then incubated for 24 hours at 37 degrees C prior to luminescence measurements.
5; In all cases, luminescence was measured using the Dual-Glo Luciferase Reporter Assay System (Promega) following the manufacturer's instructions.
6; Room temperature incubation.
7; Luminescence signal was obtained using the PerkinElmer ViewLux plate reader. Results were normalized to vehicle control (0% activity) and zero RLU (-100% activity).
Potency is the fitted concentration of half-maximal effect.

Structure (SMILES) | activity change, negative = inhibition | Potency
CCN(CC)S(=O)(=O)c1ccc2c(c1)N(CC(=O)NCC(C)c1ccccc1)C(=O)CO2 (stereo not given) | -11.4% (inactive) | 
CCc1ccc(NC(=O)CN2CCSc3ccc(S(=O)(=O)N4CCCC4)cc32)cc1 |  | 31.6 µM (active)
Cc1cc(C)c(/C=C/c2onc(C)c2S(=O)(=O)N2CCC(C(=O)Nc3ccc(Cl)cc3C)CC2)c(C)c1 | 3.16% (inactive) | 
O=C(Cn1c(-c2cccs2)cc2ccccc21)NCCc1ccc(Cl)cc1 | -23.6% (inactive) | 
CCCOc1cccc(C(=O)Nc2cccc(NC(=O)c3ccc(C(C)(C)C)cc3)c2)c1 | 28.7% (inactive) | 
Cc1ccc(NC(=O)C2CCN(S(=O)(=O)c3cc(-c4noc(C)n4)ccc3C)CC2)c(C)c1 |  | 11.2 µM (active)
Cc1ccc(NC(=O)c2oc3ccc(S(=O)(=O)N4CCCCC4)cc3c2C)cc1Cl | -15.5% (inactive) | 
COc1ccccc1CNC(=O)C(=O)NCC(c1cccs1)S(=O)(=O)c1cccs1 (stereo not given) | -23.9% (inactive) | 
Cc1cc(NC(=O)CSc2ncc(C(=O)Nc3ccc(Cl)cc3)c(=O)n2C)no1 | -1.72% (inactive) | 
O=C(NCc1cccnc1)C(=O)NCC(c1cccnc1)N1CCN(c2ccccc2)CC1 (stereo not given) | -32.1% (inactive) | 
COCCCNC(=O)CN1C(=O)CSc2ccc(S(=O)(=O)N3CCOCC3)cc21 | -9.25% (inactive) | 
COc1ccc(Br)cc1C1CC(=O)Nc2c1c(C)nn2-c1nc(C)cc(C)n1 (stereo not given) | -16.2% (inactive) | 
CCOC(=O)c1cccc(NS(=O)(=O)c2cc(-c3cnc(C)o3)ccc2OC)c1 | -42.3% (inactive) | 
CS(=O)(=O)c1ccc(-c2nnc(NC(=O)c3ccc4c(c3)OCCO4)o2)cc1 | -5.72% (inactive) | 
CCOc1ccc(C2CC(=O)c3c([nH]c(C(=O)OCc4ccccc4)c3C)C2)cc1 (stereo not given) | -27.8% (inactive) | 
COc1cc(C(=O)NCC(c2ccc(Cl)cc2)N2CCOCC2)cc(OC)c1OC (stereo not given) | -3.92% (inactive) | 
CCc1ccccc1NC(=O)c1ccc2c(c1)CCN2S(C)(=O)=O | -3.42% (inactive) | 
COc1ccccc1Cc1nc2ccccc2nc1SCC(=O)N1CCCc2ccccc21 | -3.18% (inactive) | 
Cc1c(CCNC(=O)c2ccc(C(F)(F)F)cc2)sc2nc(-c3ccc(F)cc3)nn12 | 4.17% (inactive) | 
Cc1oc2ncnc(N3CCOCC3)c2c1C(=O)NCCc1ccccc1 | 19.5% (inactive) | 
O=C(c1ccc2c(c1)N(Cc1ccccc1)C(=O)c1ccccc1S2(=O)=O)N1CCCC1 | -7.16% (inactive) | 
Cc1ccc(NC(=O)CSc2nc3c([nH]c4ccccc43)c(=O)n2-c2ccccc2)c(C)c1 | -11.7% (inactive) | 
CCN(C(=O)Cn1c(=O)nc(-c2ccccc2)c2cc(Cl)ccc21)c1cccc(C)c1 | -4.22% (inactive) | 
CC1CCN(c2nc3ccc(C(=O)N4CCN(c5ccccc5)CC4)cc3s2)CC1 |  | 1.12 µM (active)
Cc1cccc(N2CCN(C(=O)c3oc(=O)c4ccccc4c3-c3ccccc3)CC2)c1C | -9.19% (inactive) | 
COc1ccc(OCCn2cc(C(=O)C3CCCCC3)c3ccccc32)cc1 | -27.6% (inactive) | 
Cc1cccc(C(=O)NCCc2nc3ccccc3n2Cc2ccccc2Cl)c1 | 0.0337% (inactive) | 
COc1ccc(NC(=O)CCCN2C(=O)CCn3nc(-c4cn(C)c5ccccc45)cc32)cc1OC | 0% (inactive) | 
Cc1ccc2nc(COc3cccc(NC(=O)c4cccc(Cl)c4)c3)cc(=O)n2c1 | -0.53% (inactive) | 
O=C(Cn1cnc2c(oc3ccccc32)c1=O)Nc1ccc(OC(F)(F)F)cc1 | 0.986% (inactive) | 
